The text below walks through data of PubChem BioAssay AID651812 (National Center for Advancing Translational Sciences (NCATS), 2012).

The structures appear in SMILES notation. Hit rate of the full screen: of about 2,100 compounds, about 650 (31%) were called active. Roughly 16% stayed inconclusive and do not appear here. Calls follow the shape of the dose curve; as a rule, active = well fitted inhibition curve with a large enough effect; inconclusive = small, poorly fitted or top-dose-only effect; inactive = flat fitted curve, though single readings scatter. Some of the results follow. Where a call stands in place of a potency, no number is given.
Potency is read from the fitted curve at half-maximal effect.

A short description of the test: qHTS for inhibitors of Vif-A3G interactions: Cherry picks. Also: nearly all actives have a fitted effect of over 80% in size. To be noted: HeLa A3G-eYFP + Vif (tagged APOBEC3G with the HIV-1 protein that degrades it), 24 h; Potency: eYFP fluorescence increase; series mostly up to 36.9 µM. The procedure, abridged:
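Cherry-picked compounds tested at several concentrations on A3G-eYFP/Vif HeLa cells for 24 hours; loss of Vif-driven degradation read as eYFP fluorescence by cytometric plate imaging, 488 nm excitation, 500-530 nm emission.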
Regarding `COc1ccc(OCCCC(=O)N2CCN(S(=O)(=O)c3cccc(F)c3)CC2)cc1`, the Potency result was “inactive”. Regarding `CC(C)(C)c1ccc(Cn2c(=O)cnc3ccccc32)cc1`, the Potency entry is “inactive”. Consider `CC1CCN(c2ccc3c(c2)S(=O)(=O)c2cccc(C(=O)NCc4cccc(F)c4)c2C3=O)CC1`, for which the Potency is 14 µM (active).

Regarding `COc1ccc(CN2C(=O)C(C)Nc3ncnc(N4CCc5ccccc5C4)c32)cc1` (stereo not drawn), the Potency entry is “inactive”.

As for `O=C(O)CSc1cc(NS(=O)(=O)c2cccc([N+](=O)[O-])c2)c2ccccc2c1O`, the Potency entry is “inactive”. Take `COc1cc(Cl)c(C)cc1NC(=O)CN1CCN(C(=O)C2CC2)CC1`: the Potency result is “inactive”. Consider `CS(=O)(=O)Nc1ccc(C2=NN(S(C)(=O)=O)C(c3ccc4nccnc4c3)C2)cc1` (stereo not drawn), for which the Potency result was “inactive”.

Regarding `Cc1cc(-c2ccccc2)nc(N/N=C/c2ccccc2F)n1`, the Potency entry is “inactive”. With `CC[n+]1c(/C=C/Nc2ccccc2)oc2ccc(OC)cc21` the figure was 20.6 µM (active); with `O=C(c1ccc(CS(=O)c2ccccc2Cl)o1)N1CCN(c2ccccc2F)CC1` (stereo not drawn), “inactive”. As for `CC(C)Cn1c(N)c(C(=O)COC(=O)c2ccc([N+](=O)[O-])o2)c(=O)n(C)c1=O`, the Potency entry was “inactive”.

For the molecule `N=C1S/C(=C\c2ccc(-c3cccc(Cl)c3)o2)C(=O)N1c1nccs1`, the Potency is 20.6 µM (active). Take `O=[N+]([O-])c1cc(O)c2ncccc2c1`: the Potency entry was “inactive”.

`COc1ccc(S(=O)(=O)N2CCN(C(=O)c3ccc([N+](=O)[O-])o3)CC2)cc1`: the Potency result was “inactive”. `Cc1ccc(/C=N/NC(=O)CCCOc2ccc(Cl)cc2Cl)cc1`: the Potency entry was “inactive”.

Turning to `COc1ccccc1/C=C/C=N/n1c(-c2ccc(C)cc2)n[nH]c1=S`, the Potency result is “inactive”. With `CN(C)c1ccc(/C=C/c2cnnc3ccccc23)cc1`, the Potency is 20.6 µM (active). In the case of `CC(=O)Nc1cccc(-c2ccnc3c2CC(C)(C(=O)Nc2cccc(C(C)=O)c2)O3)c1` (stereo not drawn), the Potency entry was “inactive”. In the case of `Cc1[nH]c2ccccc2c1/C=N/NC(=O)c1cc(-c2ccncc2)nc2ccccc12`, the Potency result is “inactive”.

Consider `Cc1ccc(S(=O)c2ccc([N+](=O)[O-])c3nonc23)cc1` (stereo not drawn), for which the Potency was 20.6 µM (active).

As to `CCCC1=Nc2cc(C(=O)NCc3ccco3)ccc2Sc2ccccc21`, the Potency entry was “inactive”. As to `CNc1cncc(-c2cc(C)c(O)c(C)c2)n1`, the Potency entry was “inactive”.

Regarding `C=C(C)CNC(=S)N/N=C1\CCCCc2ccccc21`, the Potency entry is “inactive”. Consider `O=[N+]([O-])c1ccc(C2=Nc3cc(Cl)ccc3OC2)cc1`, for which the Potency is 29.1 µM (active). With `Cc1ccccc1NC(=O)c1ccc2c(c1)c(C)c(C)n2Cc1ccccc1` the entry was “inactive”. `Cc1cc(=O)oc2cc(OCC(=O)N3c4ccccc4CC3C)ccc12` (stereo not drawn): the Potency result is “inactive”. Regarding `O=C(/C=C/c1ccncc1)c1cc(Cl)ccc1O`, the Potency entry was “inactive”. With `COc1ccc(N(C(=O)C(C)C)S(=O)(=O)c2cccs2)cc1` the entry was “inactive”; with `CN1/C(=C\C=C2/SC(=S)NC2=O)C(C)(C)c2ccccc21`, 2.5 µM (active); with `CC#Cc1cc2c(cc1O)CCC1C2CCC2(C)C(O)CCC12` (stereo not drawn), “inactive”. With `CC1Cc2cc(S(=O)(=O)CCC(=O)NCc3ccc(Cl)cc3)ccc2N1C(=O)C1CC1` (stereo not drawn) the entry was “inactive”; with `CCC1=Nc2cc(C(=O)NCc3cccnc3)ccc2Sc2ccc(C)cc21`, “inactive”; with `COCCCNC(=S)N/N=C/c1cccc(OC)c1O`, “inactive”. With `CCCCn1c(N)c(N(Cc2ccccc2OC)C(=O)c2ccc([N+](=O)[O-])s2)c(=O)[nH]c1=O`, the Potency entry was “inactive”. Regarding `CN1CCN(c2ccc([N+](=O)[O-])cc2C(=O)c2ccc(Br)cc2)CC1`, the Potency entry was “inactive”. On to `COc1ccc(NC(=O)c2sc3nc(-c4ccc(OC)cc4)cc(C(F)(F)F)c3c2N)cc1`, for which the Potency is 0.731 µM (active). Take `CC(C)(C)OC(=O)NCc1ccc(NC(=O)c2nc[nH]c2C(=O)NCCCNC(=O)c2[nH]cnc2C(=O)Nc2ccc(CNC(=O)OC(C)(C)C)cc2)cc1`: the Potency result is “inactive”. As to `N#Cc1c(-c2ccccc2)c(-c2ccccc2)nn(CC(=O)NNC(=O)Nc2ccccc2)c1=O`, the Potency result is “inactive”. With `N#CC(C(=O)NCc1ccccc1)c1nc2ccccc2nc1N1CCCC1` (stereo not drawn) the figure was 18.4 µM (active).

As for `COc1cc(/C=N/Nc2ccc(Cl)nn2)cc(OC)c1O`, the Potency result was “inactive”. Consider `COc1cc2c(cc1OC)CN(C(=O)c1cc(=O)c3ccccc3o1)CC2`, for which the Potency result is “inactive”. For the molecule `Cn1cc(/C=C/c2ccc3ccccc3n2)c2ccccc21`, the Potency was 20.6 µM (active). For the molecule `Cc1cc(NC(=O)/C(C#N)=C\c2ccc(-c3ccc(SC(F)F)cc3)o2)n(-c2ccccc2)n1`, the Potency is 14.6 µM (active).

`CCCCCCN1C[C@H](O)[C@@H](n2cc(COC(=O)c3ccccc3)nn2)C[C@@H]1c1ccc(C)cc1`: the Potency entry was “inactive”. In the case of `COc1ccc2c(C)cc(SCC#N)nc2c1`, the Potency is 18.4 µM (active). For `O=C(NCc1ccc2c(c1)OCO2)c1cc([N+](=O)[O-])ccc1N1CCCCC1`, the Potency entry was “inactive”. In the case of `O=c1[nH]c2ccccc2nc1/C=C(\O)c1cccs1`, the Potency was 18.4 µM (active). Consider `COc1ccc(N=Cc2c(O)c3ccccc3n2C(C)=O)cc1`, for which the Potency is 18.4 µM (active). Take `N#C/C(=C/c1ccc(N2CCOCC2)o1)c1ccc(Cl)cc1`: the Potency is 1.46 µM (active).

In the case of `O=Nc1ccc(O)c2ncccc12`, the Potency result is “inactive”. Under `COc1cc(C(=O)Nc2ccc3ccccc3c2)cc(OC)c1OC` stands “inactive”; under `O=C(Nc1ccc2c(c1)OCCO2)C(=O)c1c[nH]c2ccccc12`, “inactive”; under `CCc1ccc(NC(=O)c2sc3nc(C)c(C(=O)Nc4ccc(C)cc4C)c(-c4ccco4)c3c2N)cc1`, 23.1 µM (active). Under `N#CC1=C(N)Oc2cc(N)ccc2C1c1ccccc1F` (stereo not drawn) stands “inactive”; under `Cc1ccc2nc(NC(=O)CN(C)S(=O)(=O)c3cccc4nsnc34)sc2c1`, “inactive”. In the case of `O=C(NN=Cc1c(O)ccc2ccccc12)c1ccc2c(c1)OCO2`, the Potency entry is “inactive”. In the case of `Nc1nonc1-c1nc2ccccc2n1Cc1ccc(F)cc1`, the Potency result is “inactive”.

For the molecule `COc1cccc(/C=N/NC(=O)c2[nH]nc3c2CCc2ccccc2-3)c1`, the Potency entry was “inactive”.

Regarding `CC(=O)c1cccc(NC(=S)N2c3ccccc3CC2C)c1` (stereo not drawn), the Potency entry was “inactive”. Consider `O=C(Cc1ccccc1)N/N=C/c1ccc(-c2ccc([N+](=O)[O-])cc2)o1`, for which the Potency was 17.7 µM (active). As for `COc1cc(C2c3cc4c(cc3C(OC3OC5COC(c6cccs6)OC5C(O)C3O)C3COC(=O)C23)OCO4)cc(OC)c1O` (stereo not drawn), the Potency entry was “inactive”.

Regarding `Cc1ccc2nc(-c3ccccn3)c(NC3CCCC3)n2c1`, the Potency result was “inactive”. Take `Cc1ccc(Cn2nnc3c(=O)n(CC(=O)NCc4ccccc4)cnc32)cc1`: the Potency entry was “inactive”.
